A selection: hits, their analogues and other compounds. The true share with any hit is near 13%.
USP28 inh = inhibitors of human USP28 deubiquitinase. Ubiquitin carboxyl-terminal hydrolase 28 (Homo sapiens), Q96RU2. purified USP28, Ub-rhodamine cleavage fluorescence, 30 min. inhibition, % at 25 µM. hit rate 3% among 47,000. AID 1645857, 2021
USP17 block = inhibitors of human USP17 deubiquitinase; hit rate 6.5% among 47,000; purified USP17, Ub-rhodamine cleavage fluorescence, 3 h; AID 1645855, 2021; inhibition, % at 50 µM
OTUD3 block = inhibitors of human OTUD3 deubiquitinase; inhibition, % at 25 µM; OTU domain-containing protein 3 (Homo sapiens), Q5T2D3; purified OTUD3, Ub-rhodamine fluorescence, 2 h; AID 1645858, 2021; hit rate 0.7% among 47,000
Target sequence (Q5T2D3 whole entry, looked up, the tested form may be a part): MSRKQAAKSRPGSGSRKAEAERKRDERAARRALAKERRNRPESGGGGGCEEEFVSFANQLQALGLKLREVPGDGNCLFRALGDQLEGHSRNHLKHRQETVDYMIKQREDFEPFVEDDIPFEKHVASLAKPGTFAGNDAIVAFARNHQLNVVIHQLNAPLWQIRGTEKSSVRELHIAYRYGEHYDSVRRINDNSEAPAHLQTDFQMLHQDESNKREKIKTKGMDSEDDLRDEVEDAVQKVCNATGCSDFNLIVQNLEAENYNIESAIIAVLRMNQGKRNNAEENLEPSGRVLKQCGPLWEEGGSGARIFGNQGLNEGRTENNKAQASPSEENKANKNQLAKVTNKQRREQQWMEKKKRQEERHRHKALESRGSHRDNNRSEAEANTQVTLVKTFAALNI
USP30 block = inhibitors of human USP30 deubiquitinase. Ubiquitin carboxyl-terminal hydrolase 30 (Homo sapiens), Q70CQ3. purified USP30, Ub-rhodamine cleavage fluorescence. inhibition, % at 25 µM. hit rate 5.3% among 47,000
USP8 block = inhibitors of human USP8 deubiquitinase | purified USP8, Ub-rhodamine cleavage fluorescence, 30 min | Ubiquitin carboxyl-terminal hydrolase 8 (Homo sapiens), P40818 | inhibition, % at 20 µM | hit rate 4.2% among 47,000 | AID 1645853, 2021
Of the large screens only hits and unclear results are named; the others gave an inactive call. Cut-off read from the data, not from the text of the source: active = inhibition above about 30%; inactive = the rest.

O=C(Nc1ccc(F)cc1F)NC1CCN(c2ccccc2)C1=O (configuration not stated)	USP28 inh 45, USP17 block 73
CCN(CC)C(=O)Cn1cc(C(=O)C(=O)N2CCCC(C)C2)c2ccccc21 (configuration not stated)	none (no result: USP17 block)
Cc1cc(NC(=O)c2cc(-c3cccnc3)n[nH]2)ccc1Br	USP28 inh 48, USP17 block 33, USP30 block 68, USP8 block 98
O=C(Cn1cncn1)NCc1cccc(C(F)(F)F)c1	none
Cc1cccc(NC(=O)c2ccc(C)c(C)c2)c1	USP28 inh 34
COc1ccccc1C(=O)N(Cc1ccccc1)C(C)(C)c1ccccc1	USP30 block 36
Cc1nc(Sc2ccc3ccccc3c2)c2oc3ccccc3c2n1	USP17 block 42, USP30 block 40
COc1cc(Cl)ccc1Nc1ncc(C(=O)Nc2ccc3c(c2)OCO3)c2ccccc12	USP8 block 39
Cc1cc(C)cc(NC(=O)c2c(O)c3ccccc3[nH]c2=O)c1	USP8 block 42.0
Nc1ccccc1-c1nnc(SCC(=O)c2ccccc2)o1	USP30 block 33
CSc1ncccc1C(=O)OCc1ccc(Cl)c(Cl)c1	USP28 inh 43.5, USP17 block 45.4
COc1ccc(Cc2nnc(Nc3ccccc3)[nH]c2=O)cc1	USP8 block 50.5
COc1ccc(CNC(=O)c2ncoc2-c2ccc(OC)cc2)cc1	none
COc1cccc(C(=O)Nc2ccccc2-c2nc(-c3ccncc3)no2)c1	USP30 block 39
Cc1noc(-c2ccc(-n3ncc(C(=O)NCc4ccccc4F)c3C)nc2)n1	USP17 block 40.5, USP30 block 43.1
COc1cccc(-c2cc(C(=O)N3CCC4(CC3)OCCO4)[nH]n2)c1	none
Cc1ccc(F)cc1NC(=O)c1ccc2c(c1)nnn2CCN1CCOCC1	none
Cc1ccc(NC(=O)c2cnc(N3CCOCC3)nc2)cc1F	USP17 block 88.9, USP30 block 45.5
O=C(Nc1nc(C(=O)N2CCc3ccccc32)co1)c1cnccn1	none
CC(C)(C)c1noc(-c2ccc(-n3cnc(C(=O)N4CCCC4)c3)nc2)n1	none
CN1CC(=O)N(C2CCNC2)Cc2c(NCc3ccc(Cl)cc3)ncnc21 (configuration not stated)	USP28 inh 31.5
COc1ccc2nc(C(=O)N3CCN(c4ccc(F)cc4)CC3)cn2n1	none
O=C(CC(c1ccc(F)cc1)n1cccc1)Nc1ccc(Cl)cc1 (configuration not stated)	none
CCCc1noc(-c2ccc(-n3ncc(C(=O)N4CCN(C)CC4)c3C)nc2)n1	USP30 block 30.5
c1ccc(-c2noc(-c3nnc(N4CCN(c5ccccn5)CC4)c4ccccc34)n2)cc1	none
COCCCNC(=O)[C@H](Cc1ccccc1)NC(=O)[C@@H]1Cc2c([nH]c3ccccc23)C2c3ccccc3C(=O)N21 (some centres not stated)	none
Cc1ccccc1Cn1ccc2ccn(Cc3cccnc3)c2c1=O	USP28 inh 60.3, USP30 block 30.1
CN(C(=O)c1cccc2ncccc12)c1ccccc1	none
Clc1ccc(Oc2ncccc2-c2nc3ccccc3s2)cc1	none
Cc1ncc2c(n1)CCN(C(=O)Nc1cc(Cl)ccc1C)C2	none
CCN1CCN(c2nc(-c3cnc(N4CCC(C)CC4)nc3C)cc(=O)[nH]2)CC1	none
CC(C)C1=C2C3=CC=C(C=O)C[C@H](O[C@@H]4OC[C@@H](O)[C@H](O)[C@H]4O)[C@@]3(C)CC[C@@]2(C)CC1	none
CCn1ccc2c(cc(C(=O)Nc3cc(F)ccc3F)n2C)c1=O	USP28 inh 70 (no result: USP17 block)
COc1cccc(C(=O)N2CCCn3nnc(CN4CCCCC4)c3C2)c1	none
O=C(CC1C(=O)N(Cc2ccccc2)c2nc3ccccc3n21)Nc1ccccc1 (configuration not stated)	none
COC(=O)C1Cc2ccccc2CN1Cc1c(O)ccc2ccccc12 (configuration not stated)	none
COc1cccc(Nc2ncnc3oc(C)c(C)c23)c1	none
CCCCCNc1ncnc2c1CN(C1CCNC1)C(=O)CN2C (configuration not stated)	none
CCc1ccccc1NC(=O)CCc1nc(-c2cccnc2)no1	none
Cc1nc(CN(C)C(=O)Cc2ccccc2)nc2c1CCC(=O)N2CCc1ccccc1	none
O=C(NCc1ccco1)N1CCCn2nc(-c3cccnc3)cc2C1	USP17 block 31.0
COc1ccc(-c2c(C)c(-c3ccccc3)nc(N)c2C#N)cc1	none
COc1ccccc1NC(=O)C1CN(c2nc3ccccc3s2)C1	USP17 block 38 (no result: USP28 inh, USP30 block)
Cc1ccc(NC(=O)Cn2cc(S(=O)(=O)N3CCCCCC3)ccc2=O)cc1	none
COc1ccc(NC(=O)CCCCn2c(=O)c3ccccc3n(Cc3cccc([N+](=O)[O-])c3)c2=O)cc1	USP17 block 33
COc1ccccc1Nc1ncc(C(=O)NCc2ccc(F)cc2)c2ccccc12	USP17 block 35, USP8 block 71
O=c1c2[nH]c3ccc(F)cc3c2ncn1Cc1cccnc1	USP17 block 41 (no result: USP28 inh, USP30 block)
COc1ccc(NC(=O)CSC2=NC3(CCCCC3)Nc3ccccc32)cc1	none
COCC(=O)N1C2CCC3(CC2)OC(=O)N(C)CC13 (configuration not stated)	none
CCCCN1CC(C(=O)Nc2ccc(C(=O)Nc3ccc(Br)c(C)c3)cc2)CC1=O (configuration not stated)	USP17 block 39
CC1(C)Cc2c(sc3nc(-c4ccccc4)nc(SCC(=O)c4ccccc4)c23)CO1	none
COc1cccc(-c2ocnc2C(=O)Nc2ccc(C)cc2C)c1	USP17 block 39.1, USP30 block 33.6
O=C(Nc1ccc(F)cc1)C1CCCN(S(=O)(=O)N2CCCCCC2)C1 (configuration not stated)	none
O=C(CCc1nc(-c2cnccn2)no1)N1CCc2ccccc2C1	USP8 block 57
Cc1cc(NC(=O)c2cccc(N3CCOCC3)n2)n(-c2ccc(Cl)cc2)n1	USP8 block 52.0
CC(OC(=O)c1ccc(N(C)C)cc1)C(=O)Nc1ccc2c(c1)OCCO2 (configuration not stated)	USP17 block 40
COc1ccc(-c2c(NC(=O)c3cccs3)n(C)c3ccccc3c2=O)cc1	none
O=C(c1cc(S(=O)(=O)Nc2ccc(Cl)cc2)ccc1Cl)N1CCCc2ccccc21	none
CCCc1c(C(=O)NC2CCCCC2)cnn1-c1ccc(Cl)cc1	USP17 block 36
COc1ccc(Cn2nccc2NC(=O)C(C)Oc2ccc(C)c(C)c2)cc1 (configuration not stated)	USP17 block 62.8 (no result: USP28 inh, USP30 block)

Compound activity: PubChem BioAssay, Buhrlage Lab, Dana-Farber Cancer Institute and Novartis Institutes for BioMedical Research (Cambridge, Mass)
